Laboratory results reported in PubChem BioAssay AID743286 (National Center for Advancing Translational Sciences (NCATS), 2014).
Screen size: about 1,100 compounds; about 340 (31%) were called active. Inconclusive results (about 40%) are left out. The call rests on the fitted dose curve; in most records, active means well fitted inhibition curve with a large enough effect; inconclusive means small, poorly fitted or top-dose-only effect; inactive means flat fitted curve, though single readings scatter. The list is a sample of the results.

Biological target: Phosphatidylinositol 5-phosphate 4-kinase type-2 alpha (Homo sapiens) (UniProt P48426)
Sequence (P48426 whole entry, looked up): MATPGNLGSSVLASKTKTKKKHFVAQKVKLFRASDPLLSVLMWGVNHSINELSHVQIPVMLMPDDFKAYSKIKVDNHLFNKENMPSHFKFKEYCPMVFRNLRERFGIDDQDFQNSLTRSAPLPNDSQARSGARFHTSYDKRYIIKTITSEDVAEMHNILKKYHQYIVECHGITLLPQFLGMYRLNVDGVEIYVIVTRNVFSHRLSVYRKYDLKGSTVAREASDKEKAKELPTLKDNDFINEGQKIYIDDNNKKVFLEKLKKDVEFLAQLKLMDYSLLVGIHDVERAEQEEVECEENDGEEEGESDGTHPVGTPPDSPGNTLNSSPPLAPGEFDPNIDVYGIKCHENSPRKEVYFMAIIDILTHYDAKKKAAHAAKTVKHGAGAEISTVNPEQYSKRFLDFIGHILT
Assay: qHTS for Inhibitors of PI5P4K: Confirmation in Primary Assay; further: nearly all actives have a fitted effect of over 65% in size
Conditions: PI5P4Kalpha enzyme, ADP-Glo luminescence, 60 min; series mostly up to 76.9 µM; activity change, negative = inhibition: at the top concentration
Summary of the method: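 ADP-Glo luminescence end-point quantifies ADP from 60-min room-temperature turnover of PI5P by PI5P4Kα. ATP 5 µM final; buffer 0.038 M HEPES pH 7.4, 0.28 mM EGTA, 0.1% CHAPS, 5% DMSO.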
On the % scale 0 is the no-effect control and ±100 the full control effect; potency means the concentration at half of the fitted maximal effect.

Activity change, negative = inhibition, inactive:
COc1ccccc1CNc1nc(NCc2cccc(OC)c2OC)c2sccc2n1 -9.72%
COc1ccc(CNC(=O)CCCn2nc(C)c([N+](=O)[O-])c2C)cc1OC 4.88%
CCCCNC(=O)C1(C)CCC(=O)N1c1cc(C(C)(C)C)nn1C (configuration not stated) 4.31%
CC[C@]12c3[nH]c4cc(-c5ccco5)ccc4c3CCN1C(=O)[C@@H](CC(=O)NCCC1=CCCCC1)C[C@@H]2C(=O)N1CCN(C(=O)c2ccco2)CC1 -10.8%
CCn1c(C(=O)OC)cc2c1ccn2-c1ccc(F)cc1 12%
O=C(Nc1ccccc1Cl)c1ccc2nccnc2c1 -5.39%
Cc1cc(NC(=O)CCCn2cc([N+](=O)[O-])cn2)n(Cc2ccc(F)cc2)n1 -0.367%
O=C(CCNS(=O)(=O)c1ccc(Br)s1)NCc1ccccc1Cl 5.56%
CC(CNC(=O)c1ccc(Br)o1)NC(=O)c1ccc(Br)o1 (configuration not stated) -4.83%
CN(C)S(=O)(=O)c1cccc(C(=O)OCC(=O)Nc2sccc2C(N)=O)c1 -2.55%
COC(=O)c1ccccc1NC(=O)CN1CCC(n2nnc3cc(C(F)(F)F)ccc32)CC1 -0.603%
COc1ccc(Cl)cc1S(=O)(=O)NCCCn1ccnc1 15.4%
CC(C)(C)c1ccc(NC(=O)C2=CC=CN3CCS(=O)(=O)N=C23)cc1 8.13%
COc1ccc(N2CC(O)=C(c3nc(-c4ccccc4)cs3)C2=N)cc1 -4.17%
Cc1ccc(CNc2ncnc3ccc(-c4ccc(CO)o4)cc23)o1 -12.4%
CC1CCCCN1C(=O)Cn1cnc2cc([N+](=O)[O-])ccc2c1=O (configuration not stated) -5.4%
COc1cc2nc(COc3ccccc3[N+](=O)[O-])oc(=O)c2cc1OC -3.94%
O=C(O)C1CSC(c2coc3ccccc3c2=O)N1 (configuration not stated) -14.7%
CCCn1c(N)c(N(CCOC)C(=O)c2cc(-c3ccco3)nc3ccccc23)c(=O)[nH]c1=O -19%
CC(C)(C(=O)N1CCC1(C)C(=O)NS(=O)(=O)c1ccc(C#N)cc1)c1ccccc1 (configuration not stated) 0.35%
O=C(COC(=O)C1CCCCC1)Nc1ccccc1OC(F)F 3.6%
Cn1c(=O)c2c(-c3ccccc3)n(-c3cccc(O)c3)cc2n(C)c1=O -7.76%
N#Cc1ccc(COC(=O)CC(NC(N)=O)c2ccc(Cl)cc2)cc1 (configuration not stated) -7.64%
CCCCCCCCN1C(=O)[C@H](CC(=O)NCc2ccc(C)o2)C[C@@]2(C(=O)OC)CC(C)(C)CC=C12 -22%
CCOC(=O)c1nnn(-c2ccccc2)c1C -6.41%
COc1ccc(CN2CCC(=O)N([C@H](CO)CC(C)C)CC2)cc1OC -0.623%
CCC1CCCCN1C(=O)Cn1nc([N+](=O)[O-])c(Cl)c1C (configuration not stated) -4.34%
CCOC(=O)C1=C(CC)Nc2ccccc2N=C1NC(=O)c1ccc(S(=O)(=O)N(C)C)cc1 2%
CC(C)NC(=O)c1onc(CSc2ccccc2F)c1C(=O)O -0.693%
CCn1nc(CC(=O)Nc2nnc(CC(=O)N3CCOCC3)s2)c2ccccc2c1=O -0.277%
CC(C)C(=O)N1CCN(c2ccccc2NC(=O)c2ccco2)CC1 -2.64%
COc1ccc(OC)c(NC(=O)CN(Cc2ccc(F)cc2)C2CCCCC2)c1 -1.93%
CCOC(=O)C1=C(N)N(c2ccccc2)C(=O)C1 -3.07%
COc1ccc(CC(=O)NCC(=O)NC(Cc2ccccc2)C(=O)O)cc1 (configuration not stated) 4.47%
COCCN(CC(=O)NCC1CCCO1)C(=O)CCC(=O)Nc1ccccn1 (configuration not stated) -2.19%
CCC(c1nnnn1Cc1ccco1)N(CCc1ccccc1)Cc1cc2ccc(OC)cc2[nH]c1=O (configuration not stated) 2.22%
Cc1cnc(NC(=O)CSc2c(Cl)cccc2Cl)s1 -18.7%
O=C(CCS(=O)(=O)c1ccc2c(c1)NC(=O)CS2)NCCc1ccc(Cl)cc1 -2.61%
Cc1ccc(C)c(OC(C)C(=O)Nc2ccc(S(=O)(=O)Nc3nccs3)cc2)c1 (configuration not stated) -10.6%
Cc1nnc(-c2ccccc2)nc1N(C)C -3.17%
COc1ccc(CCNC(=O)CNCC(c2ccccc2)N(C)C)cc1OC (configuration not stated) -0.661%
O=S(=O)(Nc1ccc2cn[nH]c2c1)c1ccccc1 0.969%
CCOc1ccc(OCc2ccc(C(=O)N3CCOCC3)cc2)cc1 -13.7%
CCC(C)c1nc2ccsc2c(N2CCOC2=O)c1-c1ccccc1 (configuration not stated) 2.12%
Cc1cccnc1NC(=O)CSc1nnc(COc2ccc(C(C)C)cc2)n1C 0.341%
COc1ccccc1NC(=O)Cc1nnc(SCC(=O)Nc2ccccc2F)n1C -1.37%
COc1ccc(C(=O)NC(CCSC)C(=O)N2CCCCCC2)cc1 (configuration not stated) -0.697%
COc1ccc(C(CNC(=O)c2ccc(OCc3cscn3)cc2)N2CCCC2)cc1 (configuration not stated) -4.41%
CCOC(=O)CSc1nc2ccc(NC(=O)CSc3nnnn3Cc3ccccc3)cc2s1 -28.3%
CCc1nnc(NC(=O)c2ccc(S(C)(=O)=O)cc2)s1 -2.39%
O=C(NCCc1ccccc1)C(c1cccs1)N(C(=O)c1csnn1)C1CC1 (configuration not stated) -0.725%
Cc1noc(C)c1C(=O)Nc1ccc(-n2ccc(C(F)(F)F)n2)cc1 19.3%
O=C(c1cc(-c2ccco2)nc2ccccc12)N(Cc1nnc(-c2ccc(Cl)cc2)o1)C1CC1 -11%
O=S(=O)(c1ccccc1)N1N=C(c2cccs2)CC1c1ccc(Br)cc1 (configuration not stated) 4.73%
COc1cccc(CNc2nc(NC(C)C)nc3ccsc23)c1 0.0638%
Fc1cccc(Cc2c(-c3ccco3)nc3ccc(Cl)cn23)c1 -18.6%
CC(=O)N1CCN(S(=O)(=O)c2cccc(C(=O)Nc3ccc(F)c(F)c3)c2)CC1 1.67%
COCCNC(=O)c1cc(-c2ccccc2)sc1N -27.2%
COc1ccc(N(C(=O)C2CSC(=O)C2)C(C(=O)NC(C)(C)C)c2ccncc2)cc1 (configuration not stated) 4.14%
O=C(NCc1ccccc1)C(c1ccccc1)n1c(=O)c(-c2ccco2)nc2ccccc21 (configuration not stated) -24.1%
Cc1ccc2c(CC(=O)OCC(=O)N(CC(C)C)c3c(N)n(Cc4ccccc4)c(=O)[nH]c3=O)coc2c1 -22.2%
O=C(N[C@@H](Cc1ccccc1)C(=O)OCc1ccccc1)c1nc[nH]c1C(=O)NC(c1ccccc1)c1ccccc1 7.69%

Potency, active:
CCc1ccccc1N1CSC2=C(C#N)C(c3ccccc3F)CC(=O)N2C1 (configuration not stated) 14.1 µM
Cc1ccc(C(CCN(Cc2ccccc2)C(=O)c2ccco2)c2ccco2)cc1 (configuration not stated) 14.1 µM
CCCCNC(=O)c1ccc2nc(-c3ccco3)c(-c3ccco3)nc2c1 12.6 µM
Cc1cccc(NC(=O)CNC(=O)c2cccc(-n3cccc3)c2)c1C 6.31 µM
O=C(Cn1cnc2scc(-c3cccc([N+](=O)[O-])c3)c2c1=O)NCc1ccco1 11.2 µM
CN(CC(=O)Nc1c(Cl)cccc1Cl)C(=O)c1cccc(-n2cccc2)c1 14.1 µM
O=C(Nc1nccs1)c1cc(-c2ccco2)nc2ccccc12 3.98 µM
Cc1ccc(-c2cc3c(n2-c2ccc(C(=O)O)cc2)CCCC3=O)cc1 15.8 µM
COc1ccc2nc(-c3ccco3)c(-c3ccco3)nc2c1 10 µM
O=C1NC(c2cc(Cl)cc([N+](=O)[O-])c2O)Nc2ccccc21 (configuration not stated) 8.91 µM
COc1ccc(N2CSC3=C(C#N)C(c4ccc(OC)c(OC)c4)CC(=O)N3C2)c(OC)c1 (configuration not stated) 12.6 µM
NS(=O)(=O)c1ccc2c(c1)C1C=CCC1C(C1CC=CCC1)N2 (configuration not stated) 28.2 µM
Cc1cc(NC(=O)CSc2cn(CCNC(=O)c3ccccc3)c3ccccc23)no1 14.1 µM
CCOc1ccccc1N1CSC2=C(C#N)C(c3c(OC)ccc4ccccc34)CC(=O)N2C1 (configuration not stated) 20 µM
CCN1CCN(Cc2ccc(NC(=O)c3ccc(C)c(NC(=O)c4cc(-c5ccc(Br)cc5)n[nH]4)c3)cc2C(F)(F)F)CC1 28.2 µM
COc1ccc(S(=O)(=O)/N=C2\C=C(NS(=O)(=O)c3ccccc3)C(=O)c3ccccc32)cc1 31.6 µM
c1ccc2c(CCNc3ncnc4nc[nH]c34)c[nH]c2c1 17.8 µM
Cc1ccc(CNC(=O)c2ccc(-n3cccc3)cc2)cc1 12.6 µM
Cc1ccc(-c2csc(NC(=O)c3ccc(Br)cc3)c2C(=O)O)cc1 14.1 µM
CCc1nnc(NC(=O)CSc2sc3c(O)cc(=O)[nH]c3c2C#N)s1 12.6 µM
COc1cc2nc(Nc3ccc(C)c(Cl)c3)nc(N)c2cc1OC 15.8 µM
Cc1cccc(N=c2oc3cc(O)ccc3cc2C(N)=O)c1 14.1 µM
CC(C)C(=O)Nc1nnc(NC(=S)Nc2ccccc2)s1 20 µM
O=C(Nc1ccc2nc(-c3ccco3)c(-c3ccco3)nc2c1)N1CCN(c2ccccn2)CC1 11.2 µM
Cc1cc(O)ccc1Nc1cc(-c2cccc(N(C)C)c2)ncn1 12.6 µM
c1ccc(CNc2nc(NCC3CC3)nc3cc(-c4ccccc4)sc23)cc1 12.6 µM
O=C(Cc1ccc(S(=O)(=O)N2CCOCC2)s1)Nc1nc2c(s1)CCCC2 14.1 µM
COc1cc(C(=O)Nc2scc(-c3ccccc3)c2C(=O)O)cc(OC)c1OC 12.6 µM
CCCN(C(=O)c1cc(-c2ccco2)nc2ccccc12)c1c(N)n(Cc2ccccc2)c(=O)[nH]c1=O 15.8 µM
N#CC1=C2SCN(c3ccccc3)CN2C(=O)CC1c1cccs1 (configuration not stated) 15.8 µM
CCCCCCNC(=O)c1cc(-c2ccco2)nc2ccccc12 7.08 µM
O=C1Nc2ccc(C(=O)c3ccco3)cc2/C1=C/c1cc(Cl)c(O)c(Cl)c1 0.207 µM
Cc1cc2nc(-c3ccco3)c(Cc3cccc(F)c3)n2c(C)c1Br 6.31 µM
OCCNc1nc(Nc2ccc(Cl)c(Cl)c2)nc2ccccc12 31.6 µM
COc1cccc(NC(=O)CN(C)C(=O)c2cc(-c3ccco3)nc3ccccc23)c1 15.8 µM
CC(=O)c1ccc(NC(=O)c2noc3c2CCC3)cc1 35.5 µM
O=C(O)c1cc2c(N3CCC(Cc4ccccc4)CC3)ncnc2s1 3.98 µM
Cc1ccc(-c2nc3c(c(=O)[nH]c(=O)n3Cc3ccccc3)n2C)o1 5.62 µM
NC(=O)c1ccsc1NC(=O)COC(=O)c1ccccc1F 22.4 µM
O=c1c2ccccc2cnn1-c1nc2ccccc2[nH]1 25.1 µM
